NPSR antag: neuropeptide S receptor (human) antagonism, cAMP. Q6W5P4. CHO-NPSR cells, cAMP TR-FRET, antagonist mode. AID 1461. Potency, µM (series often up to 38.3 µM), without a hit: at the highest dose activity change, negative = inhibition, most hits filed as inhibitors. actives 1% (n = 220,000); also: potency is read from the fitted curve at half-maximal effect; nearly all actives have a fitted effect of over 50% in size
Target sequence (Q6W5P4 whole entry, looked up): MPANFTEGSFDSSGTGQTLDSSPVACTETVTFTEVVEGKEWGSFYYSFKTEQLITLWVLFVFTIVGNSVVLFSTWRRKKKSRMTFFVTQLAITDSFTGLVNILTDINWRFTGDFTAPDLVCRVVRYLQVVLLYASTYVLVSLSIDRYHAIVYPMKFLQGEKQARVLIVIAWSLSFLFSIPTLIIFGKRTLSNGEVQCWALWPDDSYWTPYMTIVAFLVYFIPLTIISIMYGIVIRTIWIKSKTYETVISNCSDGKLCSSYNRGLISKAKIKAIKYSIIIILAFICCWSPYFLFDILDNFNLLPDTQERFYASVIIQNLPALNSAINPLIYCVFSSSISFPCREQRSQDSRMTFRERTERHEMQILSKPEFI
FBPA coupling cs: inhibits coupling enzyme system, counter-screen for aldolase hits. coupling enzyme system counterscreen, AmpLite Red fluorescence. activity change, negative = inhibition, % at 58.2 µM, hits read low. actives 0.67% (n = 290,000); in the data active = activity change below about -30%
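First, compound is pin-transferred into glyceraldehyde-3-phosphate coupling-enzyme reagent at 57.5 uM final and held 10 min at RT. Next, substrate, coupling system and AmpLite Red are added. After 20 min RT, fluorescence (525/598 nm) is read.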
JMJD2E inh: inhibitors of human JMJD2E histone demethylase | B2RXH2 | JMJD2E catalytic domain, FDH-coupled NADH fluorescence (FDH is formaldehyde dehydrogenase) | Potency, µM (highest dose often 57.1 µM), for inactives: at the top dose activity change, negative = inhibition, usual class: inhibitors | actives 1.6% (n = 230,000) | AID 2147; active = well fitted inhibition curve with a large enough effect, not every such curve was filed as active; inconclusive = small, poorly fitted or top-dose-only effect, or another doubt; inactive = no such curve, though single readings can be large or run the other way;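 also: potency is read from the fitted curve at half-maximal effect; 0% = wells with enzyme and -100% = buffer wells without enzyme; nearly all actives have a fitted effect of over 50% in size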
Target sequence (B2RXH2 1-337 limits assumed): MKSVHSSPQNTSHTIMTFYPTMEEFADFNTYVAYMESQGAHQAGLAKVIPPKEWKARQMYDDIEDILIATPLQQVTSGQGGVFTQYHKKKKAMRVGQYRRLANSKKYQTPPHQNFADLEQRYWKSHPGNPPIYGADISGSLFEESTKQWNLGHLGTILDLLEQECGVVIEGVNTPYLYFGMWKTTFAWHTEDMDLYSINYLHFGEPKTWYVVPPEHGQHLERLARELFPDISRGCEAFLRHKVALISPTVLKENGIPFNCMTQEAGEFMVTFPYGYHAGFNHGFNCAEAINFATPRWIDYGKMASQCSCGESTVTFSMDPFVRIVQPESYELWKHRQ
GoLoco inh red: blocks human Gai1 binding to RGS12 GoLoco peptide, red readout; Gai1:RGS12 GoLoco peptide FP, rhodamine, 10 min; actives 0.44% (n = 230,000); Potency, µM (highest dose often 61.6 µM), for inactives: at the top dose activity, negative = inhibition, most hits filed as inhibitors; active = well fitted inhibition curve with a large enough effect, not every such curve was filed as active; inactive = no such curve, though single readings can be large or run the other way; also: potency is read from the fitted curve at half-maximal effect; nearly all actives have a fitted effect of over 30% in size
ALDH1A1 block: ALDH1A1 (human) enzyme inhibition | Potency, µM (titrated, usually from 75.3 µM), for inactives: at the top dose activity, negative = inhibition, hits mostly inhibitors | actives 7.3% (n = 220,000) | Purified ALDH1A1, NADH fluorescence, propionaldehyde substrate; active = well fitted inhibition curve with a large enough effect, not every such curve was filed as active; inconclusive = small, poorly fitted or top-dose-only effect, or another doubt; inactive = no such curve, though single readings can be large or run the other way;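 also: potency is read from the fitted curve at half-maximal effect; plate controls were no enzyme wells and a reference inhibitor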
Sfp inh: inhibitors of Bacillus subtilis Sfp phosphopantetheinyl transferase. Q9F4F7. Biochemical Sfp PPTase activity, qHTS. Potency, µM, without a hit: largest response in the series, negative = inhibition, usual class: inhibitors. actives 3.5% (n = 310,000);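 also: the enzyme is Sfp with the accession as filed and its product quenches rhodamine fluorescence; potency is read from the fitted curve at half-maximal effect; 0% = enzyme reaction without inhibitor and -100% = no enzyme wells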
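With Hepes-Na pH 7.6 buffer containing 10 mM MgCl2, Sfp (15 nM) modified BHQ-2-YbbR (12.5 uM) using rhodamine-CoA (5 uM). Two reads 30 minutes apart at 525/598 nm yielded each well's rate.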
Starred values were filed as active, the others as inactive; u = inconclusive; x = no result given; ! = not confirmed by another sample; [ ] = dose if it differs, or a comment. An excerpt weighted towards active compounds, which were near 8.5% of everything screened. Unless noted, calls follow the shape of the dose curve; as a rule, active = well fitted curve in the direction sought with a large enough effect; inconclusive = small, poorly fitted or top-dose-only effect, or another doubt; inactive = no such curve, though single readings can be large; an effect the other way counts as inactive or inconclusive. Unless noted, % is scaled to controls: 0 for no effect and ±100 for the full control effect.

SMILES | NPSR antag | FBPA coupling cs | JMJD2E inh | GoLoco inh red | ALDH1A1 block | Sfp inh
C/C=C\C=C/C(=O)Nc1cccc(C2=NOC3(C2)C[C@@H](C(N)=O)N(C(=O)c2ccc(Cl)cc2)C3)c1 (stereo partly specified) | -3% | 5 | u | -8% | x | 7.1µM*
CC12C=C(/C=C/CCc3ccco3)C(C)(C1)C(CCc1ccco1)CC2=O (stereo unspecified) | x | 0 | x | x | 4µM* | u
O=C(/C=C/c1ccccc1)c1ccccn1 | -8%[46.1 µM] | -5 | u | 1% | -3% | 28µM*
O=Cc1ccc(-n2cc(C=O)c3ccccc32)cc1 | -10% | 0 | u | 7% | 11µM* | -27%
Cc1onc(-c2ccccc2)c1CNS(=O)(=O)c1ccc(F)cc1F | -2% | 3 | -2% | 5% | u | 8%
COC(=O)C1(Cc2ccccc2)C=C2C(=C(c3ccccc3)C(=O)C2C)CN1 (stereo unspecified) | x | -5 | -27% | -13% | 25µM* | u
Cc1occc1C(=O)N(Cc1nc(-c2ccccc2)no1)C(C)C | x | -2 | x | x | x | 25%
O=C1NC(c2ccc(Br)cc2)Nc2sc3c(c21)CCC3 (stereo unspecified) | -7%[46.1 µM] | -4 | -23% | 21% | u | 40µM*
CC1(OC(=O)c2ccc(Cl)nc2)C(=O)C=C2C=C(C3CC3)OC=C2C1=O (stereo unspecified) | x | -1 | -4% | 6% | -1% | 1%
O=C(/C=C\c1ccco1)Nc1cc([N+](=O)[O-])ccc1F | 5% | 1 | -20% | 12% | u | -6%
COC(=O)c1cc2c(N)c(C(=O)c3ccccc3)sc2nc1C(OC)OC | 49% | -3 | -4% | 4% | x | -5%
CC(C)(C)C1CCC(=NNC(=O)CN(c2ccccc2)S(=O)(=O)c2ccccc2[N+](=O)[O-])CC1 (stereo unspecified) | 4% | 0 | 5% | 10% | 10µM* | -7%
O=C(O)c1cc(Cl)c(Cl)cc1C(=O)NCc1ccco1 | x | 4 | x | x | x | 9%
CCCCC(=O)NC(NC(=S)N1CCOCC1)C(Cl)(Cl)Cl (stereo unspecified) | -1%[46.1 µM] | 4 | 0% | -35% | 11µM* | 8%
COc1ccc(-c2cc(C(F)(F)F)n3nc(C(=O)N4CCN5CCCC5C4)cc3n2)cc1OC (stereo unspecified) | x | -1 | x | x | x | 20%
COCCn1cnnc1SCC(=O)Nc1cc(OC)c([N+](=O)[O-])cc1C | -17% | 1 | 1% | 0% | -7% | 9%
COc1cc(/C=N/Nc2nc(=O)[nH]nc2C)cc(OC)c1O | -25% | 4 | -28% | -6% | -8% | 35µM*
N[C@H](C(=O)O)[C@H](O)C(=O)O | -8%[46.1 µM] | -2 | 13µM*! | -11% | 9% | 89µM*!
O=C(Cc1ccccc1[N+](=O)[O-])NCc1ccc2c(c1)OCO2 | 8% | 0 | 4% | 10% | -2% | 9%
COc1ccc(OC2C=CC(C#Cc3ccc(Br)cc3)OC2CO)c(C(C)(C)C)c1 (stereo unspecified) | x | -7 | x | x | u | 20%
CCOC(=O)CNC(c1ccccc1)c1cc(Br)ccc1NC(=O)CCN1CCOCC1 (stereo unspecified) | 9% | 1 | 3% | -27% | u | 16µM*
O=C(Cc1ccccc1Cl)NCc1cccnc1 | x | -1 | x | x | x | 1%
Cc1cc([C@](C)(N)C(=O)O)ccc1P(=O)(O)O | x | -1 | -20% | 1% | -3% | -7%
Cc1ccc(S(=O)(=O)NC(=O)Nc2cc(C)ccc2F)cc1 | -24%[46.1 µM] | 2 | 7% | 14% | 28µM* | 12%
Cc1ccc(NC(=O)c2noc(C(C)C)c2[N+](=O)[O-])cc1 | -13% | 2 | 1% | -6% | 10µM* | 10%
SMILES | NPSR antag | FBPA coupling cs | JMJD2E inh | GoLoco inh red | ALDH1A1 block | Sfp inh
Cc1cccc(NC(c2ccc(O)cc2)c2ccc3ccc(C)nc3c2O)n1 (stereo unspecified) | -16%[46.1 µM] | -8 | u | -10% | 7.9µM* | u
Cc1cc(F)ccc1S(=O)(=O)NCC(c1cccnc1)N1CCc2ccccc21 (stereo unspecified) | x | 0 | x | x | x | -4%
COc1ccc(NS(=O)(=O)c2cc(NC(=O)C3CCCO3)ccc2N2CCCCC2)cc1 (stereo unspecified) | 10µM* | 1 | u | 1% | u | -4%
Cc1cccn2c(=O)c(C=O)c(N3CCSCC3)nc12 | -13% | 4 | -6% | -1% | x | 16%
COc1ccc(NC(=S)NCCN2CCC(C)CC2)cc1Cl | -3% | -47* | 8% | 12% | 4% | 2.5µM*
CCN1C(=O)C2(C(C#N)=C(N)Oc3c2c(C)nn3-c2ccccc2)c2ccccc21 (stereo unspecified) | -3%[46.1 µM] | -45* | -15% | 4% | u | 0%
CCOc1ccc(-c2cc(N)n(S(=O)(=O)c3ccc(OC)c(OC)c3)n2)cc1 | -17%[46.1 µM] | -2 | 0% | -10% | u | 19%
COc1ccc(-c2n[nH]c(=S)n2Cc2ccccc2)cc1 | x | 4 | x | x | x | -18%
CC1(C)CC(=O)c2c(O)cc(OCC(=O)N3CCN(c4ccccc4)CC3)cc2O1 | x | 2 | x | x | x | 2%
O=C1Nc2ccccc2S/C1=C/c1cccs1 | 2% | 4 | 5% | 3% | x | 18%
CC(C)(C)c1ccc(C(=O)CC(Sc2ccc(Cl)cc2)C(=O)O)cc1 (stereo unspecified) | u | 22 | 2% | 5% | 2.5µM* | 20µM*
COc1ccc(OC)c(-n2c(-c3cccc(C)c3)n[nH]c2=S)c1 | -26% | -2 | -13% | 10% | u | 79µM*
CC(C)/C=C/CN1CCN(CCCc2ccccc2)C(CCO)C1 (stereo unspecified) | x | -4 | x | x | x | 2%
O=C(CCN1CCC(c2cccs2)=N1)c1cccs1 | -2% | -8 | -8% | 4% | 3.2µM* | -3%
COc1ccc(-n2c(=S)[nH]c3cc(C(=O)NC4CCCCC4)ccc3c2=O)c(OC)c1 | -31% | 1 | 5% | -50% | 0.1µM* | 19%
CN=C1S/C(=C\c2cc(C)n(-c3ccccc3F)c2C)C(=O)N1C | u | -19 | u | 12% | 18µM* | u
COc1ccc(C(O)(CCc2ccccc2)CCN2CCCCC2)cc1 (stereo unspecified) | -14% | 4 | 2% | -4% | 2.2µM* | -3%
COc1ccc(N2CCN(c3ccc(NC(=O)c4ccc5c(c4)OCO5)cc3C#N)CC2)cc1 | 5µM* | -2 | -1% | 1% | 19% | 1%
Cc1nn(CC(=O)c2ccccc2)c(=O)c2nn(-c3ccccc3F)c(C)c12 | -8% | 10 | 5% | 3% | u | 0%

Assay outcomes: PubChem, National Center for Advancing Translational Sciences (NCATS)
